# In all, about 64,000 compounds went through this assay and about 1,900 (3%) were called active. For the sample, actives were picked, then their nearest neighbours and some compounds at random. Unmarked numbers belong to inactive results.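 The calls were made as follows: active = fluorescence rise, raw or as B-score row- and column-corrected plate score, outside the 99.7% band of its plate's samples, either direction; inactive = the rest.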
# System: Muscarinic acetylcholine receptor M1
# Experiment: M1 muscarinic receptor agonists, primary screen, CHO-M1 cells, Fluo-4 calcium, agonist mode (AID 626)
# Details: Fluo-4 calcium fluorescence, at 10 µM, active compounds read high
row,SMILES,B-score
1,COc1ccc2c(c1)C=CC1(O2)N(CCO)c2ccccc2C1(C)C (configuration not stated),0.737
2,CN(C)CCCNc1c2c(c(C#N)c3nc4ccccc4n13)CCC2,0.715
3,Cc1nc2ccccc2c2oc(C(=O)NCC3CCCO3)cc12 (configuration not stated),2.93 (active)
4,CCOc1cc(NC(=O)c2ccco2)c(OCC)cc1NC(=O)COc1ccccc1,0.0561
5,Cc1cccn2c(=O)c3cc(C(=O)NCc4ccccn4)n(C)c3nc12,-0.541
6,CN(C)/C=C/c1c(C#N)c(=O)ncn1Cc1ccccc1,1.01
7,O=S(=O)(CCc1nc2ccccc2o1)c1ccc(Cl)cc1,0.134
8,CC1(C)CC(O)C(CCC(O)c2ccccc2)C(C)(C)N1 (configuration not stated),2.64
9,COc1ccc(S(=O)(=O)N2CCN(C(=O)c3cccs3)CC2)cc1OC,-1.5
10,COC(=O)c1cn(C)c2ccc(S(=O)(=O)N3CC(C)CC(C)C3)cc2c1=O (configuration not stated),-0.784
11,OCCCN1c2ccccc2Nc2nnc(-c3ccccc3)cc21,2.37
12,CN1C(=O)c2ccc(NC(=O)c3c(F)c(F)c(F)c(F)c3F)cc2C1=O,4.34 (active)
13,Cc1cc(C)cc(OCc2nnc(SCC(=O)Nc3ccccc3)o2)c1,0.534
14,Cc1ccc(Cn2ccc(NC(=O)c3cc(C(C)C)on3)n2)cc1,-1.01
15,COC(=O)c1ccc(CSc2ccccc2C)o1,-0.274
16,CC(C)C(NC(=O)OCc1ccccc1)C(=O)OCC(=O)N1C(C)CCCC1C (configuration not stated),-0.582
17,CCC(C(=O)NC1CCCC1)N(C(=O)c1snc(C(N)=O)c1N)c1ccc2c(c1)OCCO2 (configuration not stated),-0.647
18,Cc1ccc(NC(=O)CCN2CCc3ccccc3C2)cc1,-0.165
19,CCOC(=O)C1=C(C)NC(=O)N(C(C)=O)C1c1ccc(Cl)cc1 (configuration not stated),-0.0464
20,Cc1cccn2c(=O)c3cc(C#N)c(=NC(=O)c4cccnc4)n(CC4CCCO4)c3nc12 (configuration not stated),37.8 (active)
21,CN1C(C)(C)CC(NC(=O)CCC(=O)NC2CC(C)(C)N(C)C(C)(C)C2)CC1(C)C,-0.271

row,SMILES,B-score
1,Cc1cc(Nc2cccc(F)c2)n2ncnc2n1,1.22
2,COc1ccc(N2CCN(CCNC(=O)CCN3C(=O)COc4ccccc43)CC2)cc1,0.72
3,CCC(=O)N1c2ccc(S(=O)(=O)CCC(=O)N3CCN(c4ccccc4)CC3)cc2CC1C (configuration not stated),-2.01
4,O=C(Nc1c(-c2ccccc2)nc2c(Br)cc(Br)cn12)c1ccco1,1.35
5,O=C(c1ccco1)N1CCN(C(=O)C2CC(c3ccc(Cl)c(Cl)c3)=NO2)CC1 (configuration not stated),-0.464
6,Cc1ccc(SCCN2C(=O)NC(C)(C)C2=O)cc1,0.397
7,Cn1c(=O)c2c(ncn2CC(=O)N2CCN(c3ccccc3)CC2)n(C)c1=O,0.437
8,O=C1CC(c2ccccc2)CC(O)=C1C=NCCN1CCOCC1 (configuration not stated),-1.61
9,CCOC(=O)Cn1c(=O)oc2cc(S(=O)(=O)N(C)Cc3ccco3)ccc21,-0.339
10,Cc1cccc2cc(C#N)c(N3CCCC3)nc12,1.26
11,Cc1cccc(CC(=O)Nc2c3c(nn2-c2cccc(Cl)c2)CS(=O)C3)c1 (configuration not stated),-1.33
12,Cn1c(=O)c2c(nc(NCCc3ccccc3)n2Cc2ccccc2)n(C)c1=O,-0.39
13,O=C(Cn1cc(C(=O)c2cccs2)c2ccccc21)NCc1cccs1,5.61 (active)
14,COC(=O)c1ccc(N(CC(=O)NC2CCCC2)C(=O)CNC(=O)c2ccco2)cc1,-0.016
15,O=C(CSCc1cccs1)N1CCCC1,4.57 (active)
16,CCNS(=O)(=O)c1ccc(NC(=O)Nc2cccc(OC)c2)cc1,2.45
17,Cn1c(C(=O)NCCCN2CCN(c3cccc(Cl)c3)CC2)cc2c(=O)n(C)c3ccccc3c21,-1.68
18,CCOC(=O)c1ccc(Nc2cc(C)nc3nc(C)nn23)cc1,-0.0395
19,Cc1ccc(C(=O)Nc2ccccc2C(=O)NC2CCCCC2)cc1S(=O)(=O)N1CCOCC1,-0.515
20,CCCn1c(=O)c(-c2ccccc2)c(O)c2ccccc21,0.287
21,O=C(Nc1nnc(CCc2ccccc2)s1)C1CCCO1 (configuration not stated),-0.799

row,SMILES,B-score
1,O=C1c2ccccc2C(=O)N1CCc1nn[nH]n1,0.641
2,Fc1ccc2[nH]c3c(N4CCSCC4)ncnc3c2c1,12.1 (active)
3,COCCCNC(=O)c1c(F)c(F)c(F)c(F)c1F,0.0183
4,CCOC(=O)c1c(C)[nH]c(C(=O)NCc2ccccc2OC)c1C,0.0421
5,COc1cccc(N2C(=O)C3CCCN3C2c2ccc(F)cc2)c1 (configuration not stated),-0.0377
6,CCOc1ccc(S(=O)(=O)N(CC(=O)O)c2ccccc2)cc1,0.254
7,CS(=O)(=O)N(Cc1nc2sc3c(c2c(=O)[nH]1)CCCC3)C1CCCCC1,-0.0154
8,CCc1nc(N2CCN(c3nc(C)cc(C)n3)CC2)c2oc3ccccc3c2n1,0.00663
9,CCOc1cc(N2CCOCC2)c(OCC)cc1NC(=O)COc1cccc2cccnc12,4.8 (active)
10,CN1CCN(S(=O)(=O)c2ccc3[nH]cc(C(=O)O)c(=O)c3c2)CC1,0.537
11,O=C(NCCN1CCOCC1)c1c(F)c(F)c(F)c(F)c1F,0.102
12,O=C(c1ccccc1)c1ccc(OC(=O)N2CCCC2)cc1,-2.34 (active)
13,CCc1nc(Nc2ccc3nccnc3c2)c2oc3ccccc3c2n1,3.77 (active)
14,CCOC(=O)C1=C(C)NC(C)=C(C(=O)OCC)C1c1ccccn1,-0.0841
15,O=C(NCCC1=CCCCC1)C1CCN(Cc2cnn(-c3ccccc3)c2-n2cccc2)CC1,3.61 (active)
16,CC(=O)c1c(C)c[nH]c1C,0.323
17,CC(C)(C)c1cc(CN2CCN(CCC#N)CC2)cc(C(C)(C)C)c1O,25.1 (active)
18,CCN1CCCC1CNc1ncnc2c1[nH]c1ccc(F)cc12 (configuration not stated),0.0374
19,COc1cc2c(cc1OC)C(c1ccc(C)o1)CC(=O)N2 (configuration not stated),0.00289
20,CC1CCCCN1CC(=O)NCc1ccc2c(c1)OCO2 (configuration not stated),-0.147

# Reference: PubChem BioAssay AID626 (Vanderbilt High Throughput Screening Facility, 2007)
